From PubChem BioAssay
Pf growth 96h = Primary qHTS for delayed death inhibitors of the malarial parasite plastid, 96 hour incubation; P. falciparum luciferase reporter growth, 96 h; Potency, µM (highest dose often 28.7 µM), without a hit: at the top dose activity change, negative = inhibition, most hits filed as inhibitors; 6.9% of 320,000 active; AID 504834, 2011; note: % is set by controls: 0 for no effect and ±100 for the full control effect
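Infected RBCs, 2% Hct / 0.05% parasitemia final; luciferase-reporter P. falciparum; cpd 96 h, 37 C, 5% CO2; luciferase detection reagent; luminescence.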
SARS PLP yeast = qHTS of Yeast-based Assay for SARS-CoV PLP | 0.19% of 330,000 active | S. cerevisiae expressing SARS-CoV PLpro, growth rescue | Potency, µM (series often up to 32.9 µM), for the others: top-dose activity, positive = growth rescue, actives largely listed as activators | AID 485353, 2010; calls by dose curve; note: 0% is about no effect; nearly all actives have a fitted effect of over 55% in size
Pf growth 48h = Primary qHTS for delayed death inhibitors of the malarial parasite plastid, 48 hour incubation; P. falciparum luciferase growth in erythrocytes, 48 h; Potency, µM (highest dose often 28.7 µM), for the others: top-dose activity change, negative = inhibition, usual class: inhibitors; 5.9% of 310,000 active; AID 504832, 2011; note: % is set by controls: 0 for no effect and ±100 for the full control effect
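Compounds are pin-transferred into medium, infected erythrocytes (2% hematocrit, 0.1% parasitemia final) are added, and plates sit one parasite generation at 37 C in 5% CO2. Detection reagent is then added and luminescence measured.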
NS1 inh = qHTS Assay for Inhibitors of Influenza NS1 Protein Function. Potency, µM (doses to about 46.1 µM), for the others: at the top dose activity, positive = more growth. AID 2326, 2010. 0.4% of 270,000 active; calls by dose curve; note: actives are rising curves; nearly all actives have a fitted effect of over 50% in size
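Recovery from NS1-induced slow growth read by OD600 in budding yeast switched to galactose assay medium (pH 6.0, -URA) at 1:100 dilution. Compound 23 nl per well; the matching strain lacking NS1 serves as control.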
An asterisk follows results filed as active; ? = inconclusive; . = no result shown; [ ] = dose if it differs, or a comment. Rows were chosen to be rich in hits. Some 10% of all compounds tested hit in one or more screens of this group. Unless noted, calls come from the whole dose curve; as a rule, active = well fitted inhibition curve with a large enough effect; inconclusive = small, poorly fitted or top-dose-only effect, or another doubt; inactive = no such curve, though single readings can be large or run the other way. Potency is the fitted concentration of half-maximal effect.

SMILES	Pf growth 96h	SARS PLP yeast	Pf growth 48h	NS1 inh
Cc1ccccc1OCC(=O)NCc1ccccc1	3.7µM*	10%	20%	.
COc1ccc(CCn2c(N3CCN(C)CC3)nc3c2c(=O)[nH]c(=O)n3C)cc1	-24%	7%	.	0%
Cc1ccc(-n2nc3c(=O)n(CCCC(=O)NCc4ccc(C)o4)nc(C)c3c2C)cc1	?	10%	10µM*	3%
O=C(c1c(F)cccc1F)N1CCCC(c2nc(-c3cccs3)no2)C1 (stereo unspecified)	8.3µM*	0%	27%	2%
O=C(Cc1ccc([N+](=O)[O-])cc1)N1CCc2ccccc2C1	?	-6%	-4%	1%
COc1ccc(OC)c(C(c2nnnn2C2CCCC2)N2CCc3ccccc3C2)c1 (stereo unspecified)	24%	-28%	2.9µM*	-60%
O=S1(=O)N(CCN2CC=C(c3c[nH]c4cc(F)ccc34)CC2)c2cccc3c2N1CCC3	0.93µM*	-5%	1.2µM*	?
Cc1ccc(SC[C@H](Cc2ccccc2)N2CCN(C)CCC2=O)cc1	?	1%	12µM*	17%
C/C(CC(=O)N1CCN(C=O)CC1)=N\NC(=O)c1cc2ccccc2cc1O	-9%	14µM*	-10%	23%
COc1cc(NC(=O)N2CCNC2=O)cc(C(=O)Nc2cccc(C(F)(F)F)c2)c1	27%	2%	?	-3%
NC(=O)c1ccc(Oc2ccc(Cl)cc2)c([N+](=O)[O-])c1	-4%	-2%	-2%	1%
Cc1ccc(S(=O)(=O)N(C)C)cc1NC(=O)COC(=O)c1ccc2c(c1)NC(=O)CS2	7%	0%	11%	1%
CC(C)OC(=O)CC(=O)CSc1nc2c(c(-c3cccs3)c1C#N)CCC2	-3%	17%	10%	30%
O=C(NNC(=O)c1sccc1-n1cccc1)c1ccc(Cl)cc1	0.33µM*	2%	?	0%
CC(=O)c1c(C)nc2sc3c(=N)n(N)cnc3c2c1-c1ccc(Cl)cc1	13µM*	-10%	?	18%
CCOC(=O)C(CS)NCCN[C@@H](CS)C(=O)OCC (stereo partly specified)	-17%	.	-13%	.
COc1ccc(C(CC(=O)Nc2ccccc2OC)n2cccc2)cc1 (stereo unspecified)	?	0%	-10%	1%
Cc1ccc(-c2noc(CSc3nnc(-c4ccncc4)n3-c3ccc(C)cc3)n2)cc1	12µM*	-5%	?	-36%
CC1CC2=C(C(=O)O1)C(c1ccc(Cl)cc1)Nc1ccccc1N2 (stereo unspecified)	?	5%	?	0%
O=C(NCCc1ccccc1)c1ccc2nc(-c3ccco3)c(-c3ccco3)nc2c1	-14%	-3%	.	14µM*
C=CCNC(=O)/C(C#N)=C/c1c(N2CCN(c3ccccc3)CC2)nc2c(C)cccn2c1=O	?	0%	?	2%
NC(=O)c1ccc(-n2nnnc2SCC(=O)Nc2ccccc2)cc1	?	3%	-1%	14%
CC(C)(C)c1ccc(C(=O)NCCCNC(=O)c2ccccn2)cc1	-20%	-2%	10%	-16%
COCc1ccc(C(=O)Nc2ccccc2C(=O)NCc2cccnc2)cc1	19%	9%	-28%	8%
COc1ccc2occ(C(=O)c3ccccc3)c2c1	5%	-1%	118%	.
SMILES	Pf growth 96h	SARS PLP yeast	Pf growth 48h	NS1 inh
Cc1cccc(C)c1NC(=O)CN(C)C(=O)c1ccccc1Sc1ccccc1C#N	?	0%	9.3µM*	.
CCCCCCn1c(SCC(=O)c2c(N)n(C)c(=O)n(C)c2=O)nc2ccccc21	0.93µM*	-3%	.	4%
CC(C)Cn1c(SCc2nc3ccccc3c(=O)[nH]2)nc2ccccc2c1=O	71%	1%	7.4µM*	2%
O=C1C(Cl)=C(Sc2nnc3c4ccccc4c4ccccc4c3n2)C(=O)c2ccccc21	.	.	.	3%
COc1cccc(-c2nnc3sc(C4CCCCC4)nn23)c1	3%	-12%	.	-114%
CC1CCCCC1NS(=O)(=O)c1ccc(S(=O)(=O)N2CCN(CCC#N)CC2)cc1 (stereo unspecified)	-24%	-2%	13µM*	-27%
NC1=NC(c2ccccc2)N=C(Nc2ccccc2)N1 (stereo unspecified)	2.9µM*	-1%	4.7µM*	-20%
CCOC(=O)c1c(CN2CCN(c3ccccc3)CC2)oc2cc(Br)c(O)cc12	?	4%	1.7µM*	2%
Fc1ccccc1Oc1nc(-c2ccncc2)nc2ccccc12	3.3µM*	1%	?	-1%
O=C(CCc1nnc2ccc(N3CCCCC3)nn12)NCC1CCN(Cc2ccc(F)cc2)CC1	10µM*	0%	?	-8%
O=C(CN1CCN(S(=O)(=O)c2ccccc2)CC1)N1CCCCC1	?	-6%	-3%	.
O=C(NCCC1=CCCCC1)c1c(O)nc2ccccn2c1=O	33%	-4%	?	-48%
CCOC(=O)c1ccc(NC(=O)CCSCCc2ccccn2)cc1	?	-1%	?	.
COc1ccc(-n2nc3c(c2NC(=O)c2cc4ccccc4oc2=O)CS(=O)(=O)C3)cc1	.	.	.	6.3µM*
COc1cc(OC)cc(C(=O)Nn2cc(C(=O)Nc3ccccc3F)c3ccccc3c2=O)c1	?	12%	3%	?
Cc1cc(/C=C2/NC(=O)NC2=O)c(C)n1-c1ccccn1	9.3µM*	-17%	10%	1%
O=C(CNC(=O)C1CCCCC1)NNC(=O)c1ccccc1Br	?	0%	?	1%
